The supplement of paper PMC6555819

How the values were obtained:
Assay in all cases: PBM binding z-score (relative to random genomic background probes); higher = stronger binding; sequences stand for … in GC…GCGATTGACAGCGTAGAATGAAGG
[1] = system: FXR:RXRa (NR concentration 270 nM, RXRa partner concentration 90 nM)
Procedure, shortened: (§1)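 On custom Agilent 4×180K arrays, double-stranded probes with 34-nt variable regions carried direct-repeat seeds, single-nucleotide variants, half-site ablations or random human genomic background. Ligand-free nuclear receptor dimers were applied for 1 h, and binding was read with antibodies against each partner (one per run). Binding z-scores come from regression-normalized fluorescence, with the random background probes as reference.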

[2] = system: LXRa:RXRa (NR concentration 270 nM, RXRa partner concentration 90 nM)
Procedure, shortened: as §1

[3] = system: LXRa homodimer (NR concentration 270 nM)
Procedure, shortened: as §1

[4] = system: LXRb:RXRa (NR concentration 270 nM, RXRa partner concentration 90 nM)
Procedure, shortened: as §1

[5] = system: LXRb homodimer (NR concentration 270 nM)
Procedure, shortened: as §1

[6] = system: PPARa:RXRa (NR concentration 270 nM, RXRa partner concentration 90 nM)
Procedure, shortened: as §1

[7] = system: PPARg:RXRa (NR concentration 180 nM, RXRa partner concentration 90 nM)
Procedure, shortened: as §1

[8] = system: PPARg:RXRa 270nM:90nM, anti-RXR (NR concentration 270 nM, RXRa partner concentration 90 nM)
Procedure, shortened: as §1

[9] = system: PPARg:RXRa 30nM:10nM, anti-RXR (NR concentration 30 nM, RXRa partner concentration 10 nM)
Procedure, shortened: as §1

[10] = system: PPARg:RXRa 90nM:30nM, anti-RXR (NR concentration 90 nM, RXRa partner concentration 30 nM)
Procedure, shortened: as §1

[11] = system: PPARg:RXRa DBDmut IVT, anti-RXR (DBD mutation: RXRa K156A/R161A, NR concentration 270 nM, RXRa partner concentration 90 nM)
Procedure, shortened: as §1

[12] = system: PPARg:RXRa IVT, anti-PPARg (NR concentration 270 nM, RXRa partner concentration 90 nM)
Procedure, shortened: as §1

[13] = system: PPARg DBDmut:RXRa IVT, anti-PPARg (DBD mutation: PPARg1 K132A/R137A, NR concentration 270 nM, RXRa partner concentration 90 nM)
Procedure, shortened: as §1

[14] = system: PPARg DBDmut IVT, anti-PPARg (DBD mutation: PPARg1 K132A/R137A, NR concentration 270 nM)
Procedure, shortened: as §1

[15] = system: PPARg homodimer (NR concentration 180 nM)
Procedure, shortened: as §1

[16] = system: PXR:RXRa (NR concentration 270 nM, RXRa partner concentration 90 nM)
Procedure, shortened: as §1

[17] = system: PXR homodimer (NR concentration 270 nM)
Procedure, shortened: as §1

[18] = system: RARa:RXR (NR concentration 270 nM, RXRa partner concentration 90 nM)
Procedure, shortened: as §1

[19] = system: RARa homodimer (NR concentration 270 nM)
Procedure, shortened: as §1

[20] = system: RARb:RXRa (NR concentration 270 nM, RXRa partner concentration 90 nM)
Procedure, shortened: as §1

Sequence | PBM binding z-score [1] | PBM binding z-score [2] | PBM binding z-score [3] | PBM binding z-score [4] | PBM binding z-score [5] | PBM binding z-score [6] | PBM binding z-score [7] | PBM binding z-score [8] | PBM binding z-score [9] | PBM binding z-score [10] | PBM binding z-score [11] | PBM binding z-score [12] | PBM binding z-score [13] | PBM binding z-score [14] | PBM binding z-score [15] | PBM binding z-score [16] | PBM binding z-score [17] | PBM binding z-score [18] | PBM binding z-score [19] | PBM binding z-score [20]
TCATATAGGGAATACAGGTGAAAGTCGGCATCTA | 1.31 | 1.1 | 0.252 | 0.958 | 0.236 | 1.92 | 1.16 | 2.76 | 4.44 | 3.22 | 3.35 | 2.3 | 1.03 | 1.07 | 1.14 | 0.862 | 0.632 | 1.2 | 1.4 | 0.823
CCTACAGGGCCACGAAAGGTCATTGATTCAGTGA | 4.09 | 5.83 | 4.74 | 4.54 | 0.292 | 4.51 | 1.86 | 3.15 | 0.825 | 2.22 | 0.816 | 1.87 | -0.216 | -0.41 | 2.63 | 5.61 | 1.86 | 5.07 | 1.07 | 4.32
GCATATAGGTAATACAAGGTGAGAGTCCGATTGT | 0.288 | 0.937 | -0.139 | 0.0719 | -0.459 | 0.92 | 1.14 | 1.19 | 0.605 | 0.684 | 4.28 | 3.14 | 1.33 | 0.73 | 0.397 | 0.114 | 0.184 | 1.59 | 0.608 | 0.335
GCTTGTAGATTAAGGTTAAGAAAGACTAAGCTAA | 0.292 | 0.89 | -0.399 | 0.611 | -0.832 | 1.32 | 0.216 | 0.627 | -0.258 | 0.49 | -0.0536 | 0.119 | 0.205 | -0.0743 | 0.0936 | 0.375 | -0.332 | 1.01 | 0.194 | 0.875
TCTCGGAGGACACGAAAGGTCAGAGATCGACATC | 3.24 | 3.71 | 2.64 | 3.32 | 0.0145 | 3.65 | 1.5 | 2.75 | 2.97 | 2.88 | 1.64 | 1.91 | 0.484 | 0.156 | 2.63 | 3.95 | 0.205 | 4.31 | 0.638 | 4.4
ACTAGCAGGCCAAGGGTTACTCAAGATTAGTCCG | 0.239 | 2.23 | -0.412 | 0.935 | -0.494 | 2.61 | 4.88 | 5.61 | 4.58 | 5.71 | 0.518 | 2.14 | -0.596 | -0.597 | 0.215 | 0.27 | -0.411 | 1.05 | -0.361 | 0.894
CGAACTCGGTCAAGGACAGTGAATCTCCGCACGC | 0.923 | 0.427 | -0.214 | -0.232 | -0.75 | 0.927 | 0.826 | 0.618 | -0.54 | -0.129 | 3.2 | 2.25 | -0.0732 | -0.272 | -0.336 | 0.0143 | -0.196 | 0.378 | -0.323 | 2.62
GGAACGAGGACAAGTTGATAGCAGAGTTTGATGG | 0.526 | -0.33 | -0.0892 | -0.534 | -0.685 | 0.0298 | 0.641 | -0.0478 | -0.0459 | -0.0367 | 0.934 | 0.446 | -0.104 | -0.565 | -0.282 | 0.0933 | 0.0308 | 0.108 | -0.522 | 1.32
AGTCAAAGTTCAGGACGAAGTAACGTAAAGCACG | 3.85 | 3.49 | 0.943 | 1.68 | 0.274 | 3.3 | 4.78 | 4.86 | 1.78 | 3.86 | -0.478 | 1.38 | 0.781 | 0.688 | 1.46 | 2.02 | 0.921 | 1.93 | 1.14 | 4.2
GATACAGGGTCAAGGCCAGCGTACGCGTATTGAT | 6.93 | 4.12 | 0.203 | 3.86 | -0.187 | 5.63 | 5.9 | 5.32 | 2.19 | 4.12 | 2.09 | 3.85 | 0.49 | -0.316 | 2.29 | 3.48 | 0.372 | 4.36 | 1.03 | 4.52
TCGAGAAGGTTAGGGGCATTCAGAATGGCGTCGA | 0.95 | 0.839 | -0.359 | 1.38 | -0.293 | 1.83 | 0.297 | 1.19 | 2.23 | 1.43 | 1.15 | 0.162 | -1.01 | -0.967 | 0.818 | 0.866 | -0.0334 | 0.991 | 0.387 | 2.02
TAGCTTAGGTCATGCGGGCCAGTATAGTGTCGGC | 4.63 | 3.38 | 0.514 | 1.93 | 0.519 | 3.57 | 1.32 | 1.95 | 0.0747 | 0.973 | 1.52 | 1.65 | 1.35 | 0.321 | 1.44 | 1.85 | -0.011 | 2.73 | -0.0276 | 3.87
ATCGACAGGTCGAGGTGAGTATAGAGAAAGGGAA | 0.437 | 0.548 | -0.71 | 0.0707 | -0.444 | 1.51 | 0.748 | 0.211 | 0.16 | 0.281 | -0.576 | 0.778 | -0.0493 | -0.0748 | 0.551 | 0.0775 | 0.0221 | 0.649 | 0.423 | 1.69
TATTGTAGATCAACAGGAGGTTAAGAAAGATCGA | 0.217 | 1.55 | 0.577 | 1.03 | 0.546 | 1.46 | 0.641 | 0.531 | 0.596 | 0.68 | 0.634 | 1.7 | 1.31 | 1.13 | 0.72 | 0.93 | 0.0451 | 0.904 | 0.431 | 0.665
TCTAGCAGGCCAGAGGGTCATTCAAGAGGTACGG | 1.45 | 1.27 | -0.353 | 1.51 | -1.01 | 2.71 | 1.54 | 3.08 | 2.26 | 2.98 | 0.912 | 0.374 | -1.21 | -1.66 | 0.751 | 2.2 | -0.364 | 2.79 | -0.545 | 2.17
